Test [1] in a line: P-glycoprotein substrates identified in KB-8-5-11 adenocarcinoma cell line, qHTS therapeutic library screen (AID 1346987). Note: nearly all actives have a fitted effect of over 65% in size. Note: potency is the fitted concentration of half-maximal effect. The procedure, abridged: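 Luminescence from CellTiter-Glo, read 5 min after addition, quantified survival of KB-8-5-11 (P-gp-overexpressing) cells exposed to compounds for 72 h. AC50 was derived from concentration-response curves.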
On the technique in general: qHTS replaces the single test concentration by a dilution series.

Test [2] in a line: NS1 protein of Zika virus - qHTS assay to identify small molecule inhibitors in human HEK 293 cells (AID 1347053). Note: series mostly up to about 46 µM; nearly all actives have a fitted effect of over 55% in size. In outline:
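In this cell-based screen, HEK 293 cultures received compound for one hour before Zika MR766 at MOI = 0.5. NS1 was quantified 24 hours later by TR-FRET, normalized to virus-free wells and infected wells.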

Test [3] can be described thus: qHTS of pediatric cancer cell lines to identify multiple opportunities for drug repurposing: Primary screen for TC32 cells (AID 1347089). Note: nearly all actives have a fitted effect of over 60% in size. Note: potency is the fitted concentration of half-maximal effect. The procedure, abridged: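 Luminescent CellTiter-Glo read-out of metabolically active TC32 cells after 48 h compound exposure. Primary: MIPE 11-point, 0.78 nM–46 µM; NPC 8-point, 0.59 nM–46 µM. Confirmatory: 11-point dilutions.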

A short description of test [4]: qHTS of pediatric cancer cell lines to identify multiple opportunities for drug repurposing: Primary screen for DAOY cells (AID 1347090). Note: nearly all actives have a fitted effect of over 55% in size. Note: potency is the fitted concentration of half-maximal effect. The procedure, abridged: (§1)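 Eight- or eleven-point concentration series, 48 h treatment at 37 degrees C in growth media; readout CellTiter-Glo luminescence. Potency and efficacy were taken from the concentration-response curves.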

The nature of test [5]: qHTS of pediatric cancer cell lines to identify multiple opportunities for drug repurposing: Primary screen for SJ-GBM2 cells (AID 1347091). The procedure, abridged: as §1
Test [6] is described as follows: qHTS of pediatric cancer cell lines to identify multiple opportunities for drug repurposing: Primary screen for A673 cells (AID 1347092). Note: nearly all actives have a fitted effect of over 45% in size. Note: potency is the fitted concentration of half-maximal effect. In outline: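 A673 cells (500-1,000 cells/well in growth media) were pre-incubated 5 h at 37 degrees C, then exposed to compounds for 48 h. Viability was read as CellTiter-Glo luminescence; concentration-response curves came directly from the primary screen.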

Test [7] is described as follows: qHTS of pediatric cancer cell lines to identify multiple opportunities for drug repurposing: Primary screen for SK-N-MC cells (AID 1347093). Note: potency is the fitted concentration of half-maximal effect. The procedure, abridged: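 Metabolically active cells were quantified by ATP-dependent luminescence (CellTiter-Glo, 15 min at room temperature) following 48 h treatment. Cells had been plated at 500-1,000 per well and settled for 5 h beforehand.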

Test [8] is described as follows: qHTS of pediatric cancer cell lines to identify multiple opportunities for drug repurposing: Primary screen for BT-37 cells (AID 1347094). Note: potency is the fitted concentration of half-maximal effect. The procedure, abridged: (§2)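 500-1,000 cells/well; 5 h pre-incubation 37 °C/5% CO2; compound pinned; 48 h; CellTiter-Glo, 15 min RT; luminescence. MIPE 11-pt from 0.78 nM, NPC 8-pt from 0.59 nM final. Bortezomib 2.3 µM final as positive control.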

Test [9] is described as follows: qHTS of pediatric cancer cell lines to identify multiple opportunities for drug repurposing: Primary screen for NB-EBc1 cells (AID 1347095). The procedure, abridged:
as §2

Test [10] can be described thus: qHTS of pediatric cancer cell lines to identify multiple opportunities for drug repurposing: Primary screen for U-2 OS cells (AID 1347096). Note: nearly all actives have a fitted effect of over 50% in size. Note: potency is the fitted concentration of half-maximal effect. In outline: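 Cells (500-1,000/well) in growth media were settled 5 h at 37 degrees C, then given compounds for 48 h. Viability was read as CellTiter-Glo luminescence. Primary runs used MIPE at 11 points (0.78 nM-46 µM) and NPC at 8 points (0.59 nM-46 µM); follow-ups used 11 points.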

A short description of test [11]: qHTS of pediatric cancer cell lines to identify multiple opportunities for drug repurposing: Primary screen for Saos-2 cells (AID 1347097). Note: nearly all actives have a fitted effect of over 40% in size. Note: potency is the fitted concentration of half-maximal effect. The procedure, abridged:
as §2

Test [12] is described as follows: qHTS of pediatric cancer cell lines to identify multiple opportunities for drug repurposing: Primary screen for SK-N-SH cells (AID 1347098). Note: nearly all actives have a fitted effect of over 65% in size. Note: potency is the fitted concentration of half-maximal effect. The procedure, abridged:
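Cells (500-1,000/well) rested 5 h, then received compounds for 48 h; metabolically active cells were measured by CellTiter-Glo luminescence. Final concentrations spanned up to 46 µM (MIPE, 11-point) or 0.59 nM-46 µM (NPC, 8-point) in primary screens, 11-point in follow-ups.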

The nature of test [13]: qHTS of pediatric cancer cell lines to identify multiple opportunities for drug repurposing: Primary screen for NB1643 cells (AID 1347099). Note: nearly all actives have a fitted effect of over 50% in size. Note: potency is the fitted concentration of half-maximal effect. The procedure, abridged:
as §2

The nature of test [14]: Natriuretic polypeptide receptor (hNpr1) antagonism - Pilot counterscreen GloSensor control cell line (AID 1347045; calls by dose curve; note: series mostly up to about 38 µM). In outline: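 Cells were first seeded and incubated overnight at 37C, then loaded with 2% GloSensor substrate for 2 h. Compounds were added for 30 min at room temperature, followed by a baseline read, 50 uM SNP and a final read after 20 min.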
(In general: A counterscreen serves to expose hits that act by an unwanted route or on another target.)

For test [15], the target named is Atrial natriuretic peptide receptor 2 (Homo sapiens) (UniProt P20594). Description: Natriuretic polypeptide receptor (hNpr2) antagonism - Pilot subtype selectivity assay (AID 1347050; calls by dose curve). The procedure, abridged: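 Read-out: GloSensor luminescence (CCD imager), baseline vs post-stimulation. HEK293 cells expressing hNpr2; compounds pre-incubated 30-50 min at ambient temperature; hNppC 1 nM final, 20 min.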

Test [16] deals with Parathyroid hormone/parathyroid hormone-related peptide receptor (Homo sapiens) (UniProt Q03431). Briefly: qHTS for PTHR1 Agonists: Optimization Screen against the NCGC LOPAC library (AID 1347079).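 Note: GloSensor cAMP luminescence in HEK-293 GP2 cells expressing human PTHR1 with IBMX.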 Note: potency is the fitted concentration of half-maximal effect. In outline:
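HEK-293 GP2 cells, PTHR1 + GloSensor cAMP; 3000 cells/well, o/n. Luciferin + IBMX 0.5mM each (stock), 1 hr 37C. Cpd titration, 1 hr 37C. Lum after 15 min RT. Ctrl M-PTH(1-15) top 10uM.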

Test [17] addresses Atrial natriuretic peptide receptor 1 (Homo sapiens) (UniProt P16066). Description: Natriuretic polypeptide receptor (hNpr1) antagonism - Pilot screen (AID 1347049; calls by dose curve;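 note: HEK293 cells with hNpr1 and GloSensor cGMP luciferase stimulated by 0.1 nM hNppA; agonist-evoked cGMP luminescence read 20 min after hNppA addition; series mostly up to about 58 µM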). The procedure, abridged:
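Cells expressing receptor plus cGMP biosensor are seeded and incubated overnight at 37C, then loaded with GloSensor reagent (2% final) at room temperature for 2 h. Library compounds go on for 30 min. A pre-read precedes agonist (hNppA, 0.1 nM final) and a 20-min readout.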

For test [18], the target named is T1, Tyrosine-protein phosphatase non-receptor type substrate 1 (Homo sapiens) + Leukocyte surface antigen CD47 (Homo sapiens) (UniProt P78324+Q08722). Briefly: CD47-SIRPalpha protein protein interaction - LANCE assay qHTS validation (AID 1347057; active = well fitted curve in the direction sought with a large enough effect in the signal ratio, with a control signal flat, not every such curve was filed as active; the % refers to the signal ratio; note: series mostly up to about 38 µM). The procedure, abridged:
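Inhibition of soluble CD47/SIRPalpha ectodomain association by titrated compounds, measured as 665/615 nm time-resolved FRET ratio after sequential 30 min room-temperature incubations.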
A general note: Time-resolved FRET reads energy transfer from a long-lived donor to a nearby acceptor.

Test [19] deals with T1, Tyrosine-protein phosphatase non-receptor type substrate 1 (Homo sapiens) + Leukocyte surface antigen CD47 (Homo sapiens). Description: CD47-SIRPalpha protein protein interaction - HTRF assay qHTS validation (AID 1347058; active = well fitted curve in the direction sought with a large enough effect in the signal ratio, not every such curve was filed as active; the % refers to the signal ratio; note: series mostly up to about 38 µM). The procedure, abridged: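 Soluble extracellular domains (6His-CD47, Avi-tag-biotinylated SIRPalpha) in PBS pH 7.4 with 0.05% IGEPAL CA-630. Compounds were preincubated 30 min at RT with CD47 and anti-His-Eu, then SIRPalpha and SAV-XL665 were added. TR-FRET 665/615 ratio.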

The target is the same in test [20]. Briefly: CD47-SIRPalpha protein protein interaction - Alpha assay qHTS validation (AID 1347059).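 Note: bead proximity luminescence from CD47 binding SIRPalpha after compound preincubation with SIRPalpha.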 The procedure, abridged:
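In PBS (pH 7.4) with 0.05% IGEPAL CA-630, compound is preincubated with biotin-Avi-SIRPalpha ectodomain before His-CD47 ectodomain and affinity beads are added. Light-protected room-temperature incubations; AlphaScreen readout.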

Unmarked numbers belong to inactive results. Records with an inconclusive call do not appear. Active and inactive are the calls of the source. Unless noted, calls come from the whole dose curve; as a rule, active = well fitted curve in the direction sought with a large enough effect; inconclusive = small, poorly fitted or top-dose-only effect, or another doubt; inactive = no such curve, though single readings can be large; an effect the other way counts as inactive or inconclusive.

Parathyroid hormone/parathyroid hormone-related peptide receptor (Homo sapiens), sequence (Q03431 whole entry, looked up): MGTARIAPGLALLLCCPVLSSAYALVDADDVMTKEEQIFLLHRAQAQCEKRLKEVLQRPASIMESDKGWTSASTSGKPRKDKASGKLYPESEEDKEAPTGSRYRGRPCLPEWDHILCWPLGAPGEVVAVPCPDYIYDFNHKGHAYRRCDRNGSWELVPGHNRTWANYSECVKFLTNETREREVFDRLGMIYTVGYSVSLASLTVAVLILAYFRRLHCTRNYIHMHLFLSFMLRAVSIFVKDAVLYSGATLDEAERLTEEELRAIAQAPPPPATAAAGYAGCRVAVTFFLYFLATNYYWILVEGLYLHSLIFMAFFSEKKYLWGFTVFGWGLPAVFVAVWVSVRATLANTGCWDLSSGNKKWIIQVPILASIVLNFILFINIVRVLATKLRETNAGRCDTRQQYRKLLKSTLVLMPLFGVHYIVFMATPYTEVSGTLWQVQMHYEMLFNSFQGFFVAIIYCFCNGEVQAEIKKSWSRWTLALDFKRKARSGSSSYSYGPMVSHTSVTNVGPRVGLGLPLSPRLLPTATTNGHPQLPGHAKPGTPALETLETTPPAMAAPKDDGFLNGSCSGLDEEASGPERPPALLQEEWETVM
Atrial natriuretic peptide receptor 2 (Homo sapiens), sequence (P20594 whole entry, looked up): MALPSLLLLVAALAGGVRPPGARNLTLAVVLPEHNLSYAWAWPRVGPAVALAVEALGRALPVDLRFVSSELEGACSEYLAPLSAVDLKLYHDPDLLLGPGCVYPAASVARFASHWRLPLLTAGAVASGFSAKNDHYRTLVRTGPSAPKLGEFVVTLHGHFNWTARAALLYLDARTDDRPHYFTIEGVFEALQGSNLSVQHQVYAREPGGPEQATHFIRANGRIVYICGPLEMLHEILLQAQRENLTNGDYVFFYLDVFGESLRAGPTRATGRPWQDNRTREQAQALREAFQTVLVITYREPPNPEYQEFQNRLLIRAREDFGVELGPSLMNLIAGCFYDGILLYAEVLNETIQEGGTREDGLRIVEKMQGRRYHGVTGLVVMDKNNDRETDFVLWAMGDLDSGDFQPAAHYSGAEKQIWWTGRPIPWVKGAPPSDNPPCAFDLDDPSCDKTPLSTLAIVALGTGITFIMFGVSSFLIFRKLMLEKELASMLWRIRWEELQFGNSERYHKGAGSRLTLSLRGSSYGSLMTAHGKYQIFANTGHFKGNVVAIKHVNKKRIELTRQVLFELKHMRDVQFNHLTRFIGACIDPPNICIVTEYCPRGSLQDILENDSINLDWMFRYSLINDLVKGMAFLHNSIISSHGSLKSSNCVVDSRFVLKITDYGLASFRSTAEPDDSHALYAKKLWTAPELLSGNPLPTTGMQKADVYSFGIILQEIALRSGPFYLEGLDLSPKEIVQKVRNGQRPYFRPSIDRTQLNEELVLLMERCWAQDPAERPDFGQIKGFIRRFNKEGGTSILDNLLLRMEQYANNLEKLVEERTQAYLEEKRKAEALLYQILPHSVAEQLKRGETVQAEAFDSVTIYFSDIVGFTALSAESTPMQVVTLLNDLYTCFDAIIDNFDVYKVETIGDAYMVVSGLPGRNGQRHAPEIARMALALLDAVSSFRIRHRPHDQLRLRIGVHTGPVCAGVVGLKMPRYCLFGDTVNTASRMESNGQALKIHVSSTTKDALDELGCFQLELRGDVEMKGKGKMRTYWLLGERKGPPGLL
T1 sequence (P78324 whole entry, looked up, the tested form may be a part): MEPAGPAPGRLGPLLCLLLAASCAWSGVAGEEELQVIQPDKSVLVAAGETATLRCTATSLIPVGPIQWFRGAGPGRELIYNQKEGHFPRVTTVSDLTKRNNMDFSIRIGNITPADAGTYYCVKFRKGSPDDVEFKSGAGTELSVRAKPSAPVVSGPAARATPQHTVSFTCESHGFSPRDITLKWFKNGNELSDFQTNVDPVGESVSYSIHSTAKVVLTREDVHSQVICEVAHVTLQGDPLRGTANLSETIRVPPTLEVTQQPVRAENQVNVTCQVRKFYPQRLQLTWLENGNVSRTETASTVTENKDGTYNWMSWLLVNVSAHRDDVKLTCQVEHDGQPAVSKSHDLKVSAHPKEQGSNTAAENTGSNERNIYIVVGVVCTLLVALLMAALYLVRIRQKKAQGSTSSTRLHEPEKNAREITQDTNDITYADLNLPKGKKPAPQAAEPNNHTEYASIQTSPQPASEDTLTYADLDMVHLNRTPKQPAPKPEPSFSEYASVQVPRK
T1 sequence (Q08722 whole entry, looked up, the tested form may be a part): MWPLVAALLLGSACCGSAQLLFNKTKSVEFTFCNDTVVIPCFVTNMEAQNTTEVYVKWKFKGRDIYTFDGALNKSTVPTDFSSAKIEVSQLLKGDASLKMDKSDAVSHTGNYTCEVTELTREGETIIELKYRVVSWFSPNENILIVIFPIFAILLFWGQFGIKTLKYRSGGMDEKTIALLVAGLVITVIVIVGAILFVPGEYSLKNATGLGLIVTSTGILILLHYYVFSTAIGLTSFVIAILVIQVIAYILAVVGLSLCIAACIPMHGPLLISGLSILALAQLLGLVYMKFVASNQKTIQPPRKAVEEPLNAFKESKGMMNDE
Atrial natriuretic peptide receptor 1 (Homo sapiens), sequence (P16066 whole entry, looked up): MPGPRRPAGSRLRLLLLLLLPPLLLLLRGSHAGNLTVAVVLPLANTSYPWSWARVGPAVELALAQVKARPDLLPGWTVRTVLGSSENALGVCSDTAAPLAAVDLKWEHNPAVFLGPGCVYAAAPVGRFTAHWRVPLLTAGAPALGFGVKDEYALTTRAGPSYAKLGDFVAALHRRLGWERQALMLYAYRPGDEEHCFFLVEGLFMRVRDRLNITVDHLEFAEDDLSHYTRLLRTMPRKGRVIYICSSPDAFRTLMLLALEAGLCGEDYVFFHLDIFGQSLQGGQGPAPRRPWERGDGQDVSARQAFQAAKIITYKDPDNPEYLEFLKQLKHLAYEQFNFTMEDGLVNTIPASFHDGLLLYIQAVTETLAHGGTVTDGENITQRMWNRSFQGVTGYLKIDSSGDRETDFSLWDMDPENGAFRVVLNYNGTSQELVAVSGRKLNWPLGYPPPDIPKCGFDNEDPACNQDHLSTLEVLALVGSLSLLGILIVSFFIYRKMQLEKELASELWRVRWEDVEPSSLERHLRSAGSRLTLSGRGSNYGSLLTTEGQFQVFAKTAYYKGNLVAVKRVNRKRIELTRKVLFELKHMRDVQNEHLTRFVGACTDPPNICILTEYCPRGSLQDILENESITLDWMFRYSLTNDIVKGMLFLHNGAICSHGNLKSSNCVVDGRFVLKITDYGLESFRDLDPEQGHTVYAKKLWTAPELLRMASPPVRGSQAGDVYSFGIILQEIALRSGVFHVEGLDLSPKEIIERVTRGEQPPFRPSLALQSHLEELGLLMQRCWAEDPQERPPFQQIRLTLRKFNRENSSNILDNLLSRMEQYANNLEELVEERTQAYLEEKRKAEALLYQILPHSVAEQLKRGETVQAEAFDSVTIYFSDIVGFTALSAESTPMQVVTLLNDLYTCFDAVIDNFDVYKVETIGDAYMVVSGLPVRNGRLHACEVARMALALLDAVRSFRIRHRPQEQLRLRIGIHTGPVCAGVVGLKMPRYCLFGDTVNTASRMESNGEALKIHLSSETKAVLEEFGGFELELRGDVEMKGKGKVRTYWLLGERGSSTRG

For `Nc1c(CC(=O)O)cccc1C(=O)c1ccc(Br)cc1`, the Potency result in test [1], in test [2], in [3], in test [4], in test [5] and in [6] was “inactive” each time. The Potency result in test [7], in test [8], in test [9], in test [10], in test [11] and in [12] was “inactive” throughout. For the same compound, the Potency entry in test [13] was “inactive”.
For the compound `O=C(O)CC1CC(c2ccccc2)=NO1` (stereo not given), the Potency result in test [1], in test [14] and in [15] was “inactive” in each case. Moreover, the Potency in test [16] was 10600 nM (active).
Take `CN(C)CCn1nnnc1SCC1=C(C(=O)O)N2C(=O)[C@@H](NC(=O)Cc3csc(N)n3)[C@H]2SC1`: the Potency entry in test [1], in test [2], in test [3], in [4], in test [5] and in test [6] was “inactive” throughout. In addition, the Potency entry in test [7], in test [8], in test [9], in [10], in [11] and in test [12] was “inactive” throughout. In addition, in test [13], the Potency entry was “inactive”.
On to `[O-][n+]1ccccc1SSc1cccc[n+]1[O-]`, for which the Potency in test [1] was 7310 nM (active); in test [3] it was 325 nM (active); in [4], 73.1 nM (active); in test [6], 73.1 nM (active); in test [7], 58 nM (active); in [8], 3010 nM (active). Moreover, the Potency in test [10] was 231 nM (active); in [11], 92 nM (active); in [12] it was 67 nM (active); in test [13] it was 92 nM (active).
On to `CC(=O)SCC[N+](C)(C)C`, for which the Potency entry in [14], in test [17], in [15], in [2], in test [18] and in test [20] was “inactive” in each case. Moreover, in test [16], the Potency entry is “inactive”. In addition, the outcome in test [19] was inactive.
For the compound `CN(C)c1ccc(C(=C2C=CC(=[N+](C)C)C=C2)c2ccccc2)cc1`, the Potency is 23100 nM (active) in test [1]; 105 nM (active) in test [3]; 106 nM (active) in [4]; 42.2 nM (active) in test [6]; 53.1 nM (active) in test [7]; 97.8 nM (active) in [8]. For the same compound, the Potency was 1330 nM (active) in test [10], 53.1 nM (active) in test [11], 1090 nM (active) in [12] and 133 nM (active) in test [13].
For the compound `Nc1nc(Cl)nc2c1ncn2[C@@H]1O[C@H](COP(=O)(O)OP(=O)(O)OP(=O)(O)O)[C@@H](O)[C@H]1O`, the Potency result in test [14], in [17], in test [15], in test [2], in test [18] and in test [20] was “inactive” throughout. The Potency result in [16] is “inactive”. Further, the outcome in test [19] was inactive.
Turning to `CC(C(=O)O)c1ccc2c(c1)[nH]c1ccc(Cl)cc12` (stereo not given), the Potency entry in test [1], in test [2], in test [3], in test [4], in test [5] and in [6] was “inactive” in each case. The Potency result in [8], in test [9], in [10], in test [11] and in test [13] was “inactive” throughout.
For the compound `Oc1ccc(C2CNCc3sccc32)cc1O` (stereo not given), the Potency entry in [14], in test [17], in test [15], in [2], in [18] and in test [20] was “inactive” each time. Also, in [16], the Potency result was “inactive”. Further, the result in [19] was inactive.

The values are drawn from PubChem BioAssay (NCATS).
